Test results reported in ChEMBL document CHEMBL4513216, “Probing the Open Global Health Chemical Diversity Library for Multistage-Active Starting Points for Next-Generation Antimalarials” (ACS Infect Dis, 2020).
Hit rate of the full screen: of about 68,000 compounds, about 2,700 (4%) showed an effect of 50% or more. This excerpt belongs to a sample that is enriched for strong results.

test system: Plasmodium berghei; assay: Screen against P. berghei liver stage (PbLuc), transformed with Luciferase, at 2uM; type: functional, HepG2; details: tested at 2 uM

Row | SMILES | INHIBITION [%]
1 | Cc1nc(CN2CCC(O)(c3ccccc3F)CC2)c2ccccn12 | 15.55
2 | CCN(CC)C(=O)CSc1sc2c(O)cc(=O)[nH]c2c1C(N)=O | -56.02
3 | c1csc(C(CNCc2cccc3c2OCO3)N2CCOCC2)c1 (stereo not given) | 42.62
4 | CN(C)c1cc2c(nn1)CCN(C(=O)c1cc3c(s1)CCC3)C2 | -7.96
5 | Cc1cccc(-c2ccc(C(=O)NCC3CCCOC3)c(=O)[nH]2)c1 (stereo not given) | -9.49
6 | CCc1nc(C(=O)N2CCCCC2)nn1-c1ccccc1Cl | -41.76
7 | c1cc(CNCc2ccc3c(c2)CCO3)cc(N2CCOCC2)n1 | 57.82
8 | CN(Cc1ccccc1)C(=O)CN1CCCC(Cn2cncn2)C1 (stereo not given) | 45.5
9 | CC(NCc1ccccn1)c1cc2c(cc1Br)OCCO2 (stereo not given) | 8.93
10 | CCOc1ccc(S(=O)(=O)N(CCOC)Cc2ccncc2)cc1F | 60.35
11 | c1ncn(CC2CCCN(Cc3noc(C4CC4)n3)C2)n1 (stereo not given) | 29.54
12 | COc1cccc(-c2n[nH]cc2-c2nc(CC3CCN(C)CC3)no2)c1 | 38.67
13 | CC[C@@H]1N(Cc2nccs2)CCC[C@]12CCC(=O)N2CCOC | 65.26
14 | CC(C)c1nnc(N2C[C@H]3CC[C@@H](C2)N(Cc2ccccc2)C3)s1 | -23.49
15 | CCCn1cnnc1CN(C)C(=O)C1CCC(=O)N(C2CCCC2)C1 (stereo not given) | 31.35
16 | Cc1cc2nc(-c3cn(C4CCNCC4)nn3)[nH]c2cc1C | 28.14
17 | Cc1cccc2[nH]c(-c3cn(C4CCNCC4)nn3)nc12 | 57.92
18 | CCCNC(=O)N1CCN(Cc2cc(C)no2)CC1 | 26.4
19 | c1c[nH]c(-c2cn(CCSc3cnn[nH]3)nn2)n1 | 11.19
20 | C=C/C=c1\c(=C/C)oc2c(NCc3ccccc3)nc(C)nc12 | 51.36
21 | Cc1ccc(C2COCCN2C(=O)c2ccc(C)s2)o1 (stereo not given) | 3.63
22 | CC1CCc2nc(O)c(C(=O)NCc3ccncc3)cc2C1 (stereo not given) | 1.06
23 | Cc1cn2c(n1)CCC(NC(=O)COCCOc1ccccc1)C2 (stereo not given) | 1.49
24 | CN(C(=O)c1ccncc1)c1nnc(C2CCOC2)s1 (stereo not given) | 24.58
25 | COCC(c1cccc(C(F)(F)F)c1)N(C)C(=O)c1cc(C)no1 (stereo not given) | -23.4
26 | CCn1nc(C)c(NC(=O)CN2CCN(C(C)=O)CC2)c1C | 53.77
27 | Cc1ccc(N2CC[C@H]3O[C@@H](C(=O)NCc4ccco4)CC[C@H]32)nn1 | 4.64
28 | CNc1cc(C2CCCN2C(=O)CCc2ccccc2F)ccn1 (stereo not given) | -34.8
29 | CC(C)(C)OC(=O)NCCNC(=O)c1ccc2cc[nH]c2c1 | 13.72
30 | O=c1cc(CN(CCO)C2CC2)nc2ccc(Cl)cn12 | -28.15
